Among the data in PubChem BioAssay (NCATS) are Potency values, retold here.

Results filed as inconclusive are left out. Calls of active or inactive are those of the source. Calls come from the whole dose curve; as a rule, active = well fitted inhibition curve with a large enough effect; inconclusive = small, poorly fitted or top-dose-only effect; inactive = flat fitted curve, though single readings scatter.

Common to all, as to assay: qHTS profiling for inhibitors of Plasmodium falciparum proliferation (AID 504749); note: nearly all actives have a fitted effect of over 60% in size
Holding throughout (conditions): P. falciparum in erythrocytes, SYBR Green DNA, 72 h; series mostly up to 12.8 µM
On the technique in general: qHTS replaces the single test concentration by a dilution series.

One experiment has as its system 3D7. Summed up:
(§1)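 Infected RBCs, 0.3% parasitemia/2.5% Hct final; cpd 72 h, 37 C, 5% CO2; lysis buffer with saponin/triton/SYBR Green I, o/n RT dark; FI 485/535; norm. to artemisinin (0.29 uM) and DMSO.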

The next experiment concerns AS120. A digest of the protocol:
as §1

In another experiment the test system is CP192. A digest of the protocol: as §1
For another experiment, the system named is CP217. A digest of the protocol:
as §1

A further experiment relates to CP250. Summed up: as §1
The next experiment has as its system CP252. Summed up: as §1
Another experiment relates to CP268. A digest of the protocol:
as §1

The next experiment has as its system CP269. A digest of the protocol: as §1
The next experiment has as its system CP297. A digest of the protocol:
as §1

For a further experiment, the system named is CP305. Summed up:
as §1

The next experiment deals with CP315. A digest of the protocol:
as §1

A further experiment has as its system CP329. Summed up: as §1
For a further experiment, the system named is DFO2036. A digest of the protocol: as §1
Another experiment deals with DIV14. Summed up: as §1
The test system of the next experiment is ECU. A digest of the protocol: as §1
In a further experiment the test system is HB3. A digest of the protocol: as §1
In a further experiment the test system is N140. A digest of the protocol: as §1
The subject of another experiment is PC15. Summed up:
as §1

The subject of a further experiment is PC49. Summed up: as §1
The test system of a further experiment is TAB113. Summed up: as §1
Potency is the fitted concentration of half-maximal effect.

With `CC(C)NC[C@H]1CCc2cc(CO)c([N+](=O)[O-])cc2N1`, the Potency entry with 3D7, in the experiment on AS120, with CP192, with CP217, in the experiment on CP250 and with CP252 was “inactive” throughout. The Potency entry in the experiment with CP268, in the experiment on CP269, with CP297, with CP305, with CP315 and in the experiment on CP329 was “inactive” in each case. The Potency entry in the experiment with DFO2036, in the experiment with DIV14, with ECU, in the experiment on HB3, in the experiment with N140 and in the experiment with PC15 was “inactive” throughout. The Potency entry with PC49 and in the experiment on TAB113 was “inactive” in each case.

With `CCN[C@@H]1CN(CCCOC)S(=O)(=O)c2sc(S(N)(=O)=O)cc21`, the Potency result in the experiment with 3D7, in the experiment on AS120, in the experiment on CP192, in the experiment with CP217, with CP250 and with CP252 was “inactive” in each case. Moreover, the Potency entry in the experiment on CP268, in the experiment on CP269, with CP297, with CP305, in the experiment on CP315 and in the experiment with CP329 was “inactive” in each case. The Potency result with DFO2036, in the experiment with DIV14, in the experiment with ECU, with HB3, in the experiment with N140 and in the experiment with PC15 was “inactive” throughout. The Potency entry in the experiment with PC49 and in the experiment with TAB113 was “inactive” each time.

Turning to `Cn1nnnc1SCC1=C(C(=O)O)N2C(=O)[C@@H](NC(=O)[C@@H](O)c3ccccc3)[C@@H]2SC1`, the Potency entry in the experiment on 3D7, in the experiment with AS120, in the experiment on CP192, in the experiment on CP217, with CP250 and with CP252 was “inactive” in each case. The Potency entry with CP268, with CP269, in the experiment on CP297, in the experiment with CP305, with CP315 and in the experiment with CP329 was “inactive” in each case. Further, the Potency result in the experiment with DFO2036, in the experiment with DIV14, with ECU, in the experiment on HB3, in the experiment with N140 and with PC15 was “inactive” throughout. The Potency entry in the experiment on PC49 and in the experiment on TAB113 was “inactive” each time.

Turning to `COc1cc2nc(N3CCN(C(=O)[C@@H]4COc5ccccc5O4)CC3)nc(N)c2cc1OC`, the Potency result with CP217, with CP250, with CP252, in the experiment on CP268, in the experiment with CP305 and in the experiment on CP315 was “inactive” in each case. Moreover, the Potency result in the experiment with DFO2036, with PC15 and in the experiment on PC49 was “inactive” each time. The Potency in the experiment on DIV14 was 13.5 µM (active).

With `C=C1c2c(Cl)ccc(O)c2C(O)=C2C(=O)[C@@]3(O)C(O)=C(C(N)=O)C(=O)[C@@H](N(C)C)[C@@H]3[C@@H](O)[C@H]12`, the Potency result in the experiment with AS120, in the experiment with CP192, with CP250, in the experiment with CP252, with CP268 and with CP269 was “inactive” each time. The Potency result in the experiment on CP297, in the experiment with CP305, in the experiment on CP315, with CP329, with DIV14 and with N140 was “inactive” throughout. The Potency result in the experiment on PC15 and in the experiment with PC49 was “inactive” throughout.

Regarding `CCCCC[C@H](O)/C=C\[C@@H]1[C@H](O)CC(=O)[C@@H]1CCCCCCC(=O)O`, the Potency result with 3D7, with AS120, in the experiment on CP192, in the experiment on CP217, in the experiment on CP250 and in the experiment with CP252 was “inactive” each time. Also, the Potency result in the experiment with CP269, with CP297, in the experiment with CP305, in the experiment with CP315, in the experiment with CP329 and in the experiment on DFO2036 was “inactive” throughout. In addition, the Potency entry with ECU, with N140, with PC15, in the experiment on PC49 and in the experiment with TAB113 was “inactive” throughout.

For `CO[C@H]1[C@H](O[C@H]2O[C@@H](C)[C@@H](O[C@@H]3C[C@](C)(O)[C@H](O)[C@H](C)O3)[C@@H](N(C)C)[C@@H]2O)[C@@H](CC=O)C[C@@H](C)[C@@H](O[C@H]2CC[C@H](N(C)C)[C@H](C)O2)/C=C\C=C/C[C@@H](C)OC(=O)C[C@H]1O`, the Potency entry in the experiment with 3D7, in the experiment on AS120, with CP192, with CP250, in the experiment on CP315 and in the experiment on CP329 was “inactive” each time. The Potency entry with DFO2036, in the experiment on DIV14, in the experiment with ECU, in the experiment with HB3, with N140 and with PC15 was “inactive” throughout. Besides, in the experiment on PC49, the Potency entry is “inactive”.

For the compound `O=C1O[C@@H]([C@@H](O)CO)[C@@H](O)[C@H]1O`, the Potency result in the experiment on 3D7, with AS120, in the experiment on CP192, in the experiment on CP217, in the experiment on CP250 and in the experiment on CP252 was “inactive” throughout. In addition, the Potency entry in the experiment with CP268, in the experiment on CP269, with CP297, in the experiment on CP305, in the experiment on CP315 and in the experiment on CP329 was “inactive” throughout. Besides, the Potency entry in the experiment on DFO2036, in the experiment on DIV14, in the experiment with ECU, with HB3, in the experiment on N140 and in the experiment on PC15 was “inactive” each time. Moreover, the Potency entry in the experiment on PC49 and in the experiment with TAB113 was “inactive” in each case.

`C[C@H]1CS(=O)(=O)CCN1/N=C\c1ccc([N+](=O)[O-])o1`: the Potency entry with 3D7, in the experiment on AS120, with CP192, in the experiment with CP217, in the experiment with CP250 and in the experiment with CP252 was “inactive” in each case. Besides, the Potency entry with CP268, with CP269, in the experiment with CP297, with CP305, in the experiment with CP315 and with CP329 was “inactive” each time. Besides, the Potency result in the experiment with DFO2036, with ECU, in the experiment on HB3, with N140, in the experiment on PC15 and in the experiment with PC49 was “inactive” throughout. Besides, the Potency result in the experiment on TAB113 is “inactive”.

Consider `CCCCC[C@H](O)/C=C\[C@H]1[C@H](C/C=C\CCCC(=O)O)[C@@H](O)C[C@H]1O` (tested in a mixture with another compound), for which the Potency result in the experiment with 3D7, in the experiment with AS120, with CP192, in the experiment on CP217, in the experiment with CP250 and with CP252 was “inactive” each time. For the same compound, the Potency result in the experiment on CP268, in the experiment with CP269, in the experiment on CP297, in the experiment with CP305, in the experiment on CP315 and in the experiment with CP329 was “inactive” in each case. Besides, the Potency result in the experiment with DFO2036, in the experiment with DIV14, with ECU, with HB3, with N140 and with PC15 was “inactive” each time. Moreover, the Potency result in the experiment with PC49 and with TAB113 was “inactive” each time.

For the compound `O[C@@](CCN1CCCC1)(c1ccccc1)C1CCCCC1`, the Potency result with 3D7, in the experiment with CP192, in the experiment on CP217, in the experiment on CP250, with CP252 and in the experiment on CP268 was “inactive” throughout. Further, the Potency entry in the experiment with CP269, in the experiment on CP297, in the experiment on CP315, with DFO2036, in the experiment on ECU and in the experiment on HB3 was “inactive” each time. Besides, the Potency result in the experiment with TAB113 was “inactive”. Moreover, the Potency in the experiment with DIV14 is 2.87 µM (active).

For `NC[C@@H]1O[C@H](O[C@@H]2[C@H](O[C@@H]3O[C@H](CO)[C@@H](O)[C@@H]3O)[C@@H](O)[C@@H](N)C[C@H]2N)[C@@H](N)[C@H](O)[C@@H]1O`, the Potency entry in the experiment on 3D7, with AS120, with CP192, in the experiment with CP217, with CP250 and in the experiment on CP252 was “inactive” throughout. The Potency entry with CP268, with CP269, with CP297, with CP305, in the experiment with CP315 and in the experiment with CP329 was “inactive” throughout. The Potency entry with DFO2036, with DIV14, in the experiment with ECU, in the experiment with HB3, in the experiment with N140 and in the experiment on PC15 was “inactive” in each case. Also, the Potency result in the experiment on PC49 and in the experiment on TAB113 was “inactive” throughout.
